According to ChEMBL document CHEMBL3988442, “University of Dundee, Small-Polar-MMV Screening Library” (2021):
For some assays here: Potency and affinity values are given separately.

Legend:
Design in all cases: scale not given: direction of the effect not stated beside the values
[1] = target: Protein translocase subunit SecA (Escherichia coli (strain K12)) (UniProt P10408); experiment: Assay to Identify E. coli SecA ATPase Inhibitors; type: functional; conditions: 30 µM
[2] = target: T1, Ubiquitin-activating enzyme e1, putative (Leishmania donovani (strain BPK282A1)) (UniProt E9BSI1); experiment: Leishmania donovani Ubiquitin Activating Enzyme (LdE1); type: functional; conditions: 30 µM
T1 sequence (whole entry): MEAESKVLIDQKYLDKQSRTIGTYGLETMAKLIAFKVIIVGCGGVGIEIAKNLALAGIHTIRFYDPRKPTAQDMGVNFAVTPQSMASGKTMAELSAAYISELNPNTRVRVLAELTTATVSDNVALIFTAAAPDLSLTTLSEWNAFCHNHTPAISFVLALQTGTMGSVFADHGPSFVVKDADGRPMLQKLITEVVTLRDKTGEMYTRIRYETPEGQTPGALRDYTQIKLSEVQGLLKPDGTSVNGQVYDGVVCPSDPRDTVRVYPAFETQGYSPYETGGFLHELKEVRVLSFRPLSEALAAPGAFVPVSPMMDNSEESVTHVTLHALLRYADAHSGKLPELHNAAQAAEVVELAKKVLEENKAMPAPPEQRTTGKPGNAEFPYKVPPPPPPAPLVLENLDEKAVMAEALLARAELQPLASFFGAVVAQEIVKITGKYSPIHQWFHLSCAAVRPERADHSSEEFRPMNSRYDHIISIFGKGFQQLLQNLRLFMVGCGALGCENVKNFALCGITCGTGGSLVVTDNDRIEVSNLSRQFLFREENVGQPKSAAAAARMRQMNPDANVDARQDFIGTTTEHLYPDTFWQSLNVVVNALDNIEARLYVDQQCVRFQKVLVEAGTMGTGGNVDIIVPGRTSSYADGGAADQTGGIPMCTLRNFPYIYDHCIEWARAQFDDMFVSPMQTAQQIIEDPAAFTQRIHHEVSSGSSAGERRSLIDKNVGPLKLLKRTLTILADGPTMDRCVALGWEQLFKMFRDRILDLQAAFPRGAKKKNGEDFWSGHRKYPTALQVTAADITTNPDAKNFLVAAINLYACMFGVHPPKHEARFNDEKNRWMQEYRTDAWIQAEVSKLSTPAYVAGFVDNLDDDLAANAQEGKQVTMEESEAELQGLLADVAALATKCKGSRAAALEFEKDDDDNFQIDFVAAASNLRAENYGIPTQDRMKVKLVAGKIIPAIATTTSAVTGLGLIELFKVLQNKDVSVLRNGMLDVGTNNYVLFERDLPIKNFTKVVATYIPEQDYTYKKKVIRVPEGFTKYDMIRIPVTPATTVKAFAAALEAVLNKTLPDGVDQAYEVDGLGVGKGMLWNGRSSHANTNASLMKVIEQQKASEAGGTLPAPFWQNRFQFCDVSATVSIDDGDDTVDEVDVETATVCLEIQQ

[3] = target: AMP-activated protein kinase, AMPK (Homo sapiens) (UniProt P54646+O43741+P54619+Q9UGJ0+Q9Y478+Q13131+Q9UGI9); experiment: AMP-dependent Kinase enzyme assay. An in vitro enzyme assay that detects ADP turnover that is directly proportional to AMPK activity. This uses naive AMPK that is activated during the assay with MK-8722; type: functional; conditions: 30 µM
[4] = target: Sialic acid-binding Ig-like lectin 9 (Homo sapiens) (UniProt Q9Y336); experiment: Hs-Siglec9 ALPHAscreen SOP 20170721; conditions: 10 µM
Trypanosoma cruzi = experiment: Trypanosoma cruzi phosphomannomutase and mannose-1-phosphate guanylyltransferase assay; type: functional; conditions: 10 µM
[5] = target: T2, Arginase-2, mitochondrial (Homo sapiens) (UniProt P78540); experiment: in vitro enzyme assay to detect the production of urea directly proportional to the activity of Arginase II; type: functional; conditions: 33.3 µM; also: in the data most compounds retested in dose-response had high values
T2 sequence (whole entry): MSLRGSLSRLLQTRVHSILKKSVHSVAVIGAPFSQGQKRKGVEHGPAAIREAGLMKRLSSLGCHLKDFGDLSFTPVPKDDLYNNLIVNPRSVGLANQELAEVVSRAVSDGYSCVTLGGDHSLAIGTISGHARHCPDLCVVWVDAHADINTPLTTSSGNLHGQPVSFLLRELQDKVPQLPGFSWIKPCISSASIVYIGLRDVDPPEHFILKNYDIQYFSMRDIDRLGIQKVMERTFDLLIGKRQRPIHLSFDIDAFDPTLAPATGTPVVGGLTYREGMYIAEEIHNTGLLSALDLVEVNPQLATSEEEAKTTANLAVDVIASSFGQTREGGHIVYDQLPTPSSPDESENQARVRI

[6] = target: T3, Proteasome subunit beta (Trypanosoma cruzi) (UniProt O96673); experiment: Trypanosoma cruzi proteasome chymotrypsin-like activity (TcProtChymo) assay.; also: in the data most compounds retested in dose-response had high values; type: functional; conditions: 9.37 µM
T3 sequence (whole entry): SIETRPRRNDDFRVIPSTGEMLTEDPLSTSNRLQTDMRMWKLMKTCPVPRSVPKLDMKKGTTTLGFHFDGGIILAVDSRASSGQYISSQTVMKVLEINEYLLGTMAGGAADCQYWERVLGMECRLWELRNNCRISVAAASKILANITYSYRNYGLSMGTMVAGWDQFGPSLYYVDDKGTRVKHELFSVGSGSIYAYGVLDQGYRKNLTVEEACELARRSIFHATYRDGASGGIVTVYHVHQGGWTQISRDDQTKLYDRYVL

Homo sapiens = species: Homo sapiens; experiment: To identify inhibition of the IFN signalling (Jak-Stat) pathway via expression of an eGFP reporter gene under the control of an IFN-stimulated response element (ISRE) containing MxA promoter.; type: functional; conditions: 30 µM
[7] = target: T4, Tyrosyl-tRNA synthetase, putative (Trypanosoma cruzi (strain CL Brener)) (UniProt Q4DSP6); experiment: Trypanosoma cruzi tyrosyl tRNA synthetase (TcYRS) _High Tyrosine SOP; type: functional; conditions: 30 µM; also: in the data most compounds retested in dose-response had high values
T4 sequence (whole entry): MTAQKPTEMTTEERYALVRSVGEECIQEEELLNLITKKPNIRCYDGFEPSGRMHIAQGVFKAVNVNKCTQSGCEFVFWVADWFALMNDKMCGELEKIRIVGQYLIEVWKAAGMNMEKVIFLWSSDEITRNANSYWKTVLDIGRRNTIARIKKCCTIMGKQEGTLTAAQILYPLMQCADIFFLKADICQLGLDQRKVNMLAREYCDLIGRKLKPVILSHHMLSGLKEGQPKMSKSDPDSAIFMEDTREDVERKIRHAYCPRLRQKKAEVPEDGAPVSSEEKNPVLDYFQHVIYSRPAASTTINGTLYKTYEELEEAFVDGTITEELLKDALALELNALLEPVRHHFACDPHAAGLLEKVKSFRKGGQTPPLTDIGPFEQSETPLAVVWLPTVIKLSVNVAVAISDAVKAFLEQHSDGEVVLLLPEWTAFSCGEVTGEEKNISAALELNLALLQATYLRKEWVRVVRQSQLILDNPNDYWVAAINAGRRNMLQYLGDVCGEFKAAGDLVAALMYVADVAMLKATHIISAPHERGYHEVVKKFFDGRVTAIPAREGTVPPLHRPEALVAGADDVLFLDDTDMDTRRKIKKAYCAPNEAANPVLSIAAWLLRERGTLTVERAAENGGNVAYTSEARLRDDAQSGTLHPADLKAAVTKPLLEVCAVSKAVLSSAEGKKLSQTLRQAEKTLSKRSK

[8] = target: T4, Tyrosyl-tRNA synthetase, putative (Trypanosoma cruzi (strain CL Brener)); experiment: Trypanosoma cruzi tyrosyl tRNA synthetase (TcYRS) SOP; type: functional; conditions: 30 µM
[9] = target: Chromo domain-containing protein 1 (Saccharomyces cerevisiae (strain ATCC 204508 / S288c) (Baker's yeast)) (UniProt P32657); experiment: ScCHD-1 Enzyme Inhibition Assay; type: functional; conditions: 30 µM; also: in the data most compounds retested in dose-response had high values
Chromo domain-containing protein 1 (Saccharomyces cerevisiae (strain ATCC 204508 / S288c) (Baker's yeast)), sequence (P32657 whole entry, the tested form may be a part): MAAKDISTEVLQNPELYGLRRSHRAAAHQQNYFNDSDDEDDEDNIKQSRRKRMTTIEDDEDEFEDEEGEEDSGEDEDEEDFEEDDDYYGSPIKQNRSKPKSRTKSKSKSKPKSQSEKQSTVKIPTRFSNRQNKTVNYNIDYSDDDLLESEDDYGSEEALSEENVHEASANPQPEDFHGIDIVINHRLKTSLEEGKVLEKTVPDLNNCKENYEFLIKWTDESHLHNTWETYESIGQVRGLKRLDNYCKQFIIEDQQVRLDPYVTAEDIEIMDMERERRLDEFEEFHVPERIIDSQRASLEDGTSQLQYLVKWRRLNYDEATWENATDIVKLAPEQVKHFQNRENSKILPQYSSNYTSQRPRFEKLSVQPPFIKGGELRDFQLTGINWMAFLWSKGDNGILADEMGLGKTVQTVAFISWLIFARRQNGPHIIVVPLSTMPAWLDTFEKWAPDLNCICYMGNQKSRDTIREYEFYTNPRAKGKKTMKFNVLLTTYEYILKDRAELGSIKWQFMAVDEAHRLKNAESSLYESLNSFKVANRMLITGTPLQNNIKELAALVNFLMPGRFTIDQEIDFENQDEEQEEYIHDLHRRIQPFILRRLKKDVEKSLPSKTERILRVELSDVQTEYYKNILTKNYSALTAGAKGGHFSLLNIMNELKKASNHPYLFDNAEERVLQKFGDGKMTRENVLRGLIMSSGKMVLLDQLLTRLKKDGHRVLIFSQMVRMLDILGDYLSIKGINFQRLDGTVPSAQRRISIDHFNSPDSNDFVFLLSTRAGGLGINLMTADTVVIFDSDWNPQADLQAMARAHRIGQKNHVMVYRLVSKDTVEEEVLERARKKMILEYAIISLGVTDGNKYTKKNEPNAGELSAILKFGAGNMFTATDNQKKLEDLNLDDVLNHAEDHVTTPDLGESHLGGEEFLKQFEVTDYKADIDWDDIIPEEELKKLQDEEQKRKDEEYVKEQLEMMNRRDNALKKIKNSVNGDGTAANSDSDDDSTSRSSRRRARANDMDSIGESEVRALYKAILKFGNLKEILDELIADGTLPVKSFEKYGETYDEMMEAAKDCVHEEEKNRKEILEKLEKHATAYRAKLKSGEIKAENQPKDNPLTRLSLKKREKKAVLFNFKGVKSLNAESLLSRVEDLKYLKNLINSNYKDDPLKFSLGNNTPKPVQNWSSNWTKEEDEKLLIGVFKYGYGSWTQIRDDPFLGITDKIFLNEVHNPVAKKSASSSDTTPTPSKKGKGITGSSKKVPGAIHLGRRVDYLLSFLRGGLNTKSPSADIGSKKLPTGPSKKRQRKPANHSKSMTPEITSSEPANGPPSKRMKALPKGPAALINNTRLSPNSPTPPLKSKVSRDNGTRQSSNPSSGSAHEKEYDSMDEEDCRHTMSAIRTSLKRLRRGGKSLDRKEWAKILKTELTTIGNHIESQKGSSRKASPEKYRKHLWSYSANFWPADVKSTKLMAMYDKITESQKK

Protein translocase subunit SecA (Escherichia coli (strain K12)), sequence (P10408 whole entry): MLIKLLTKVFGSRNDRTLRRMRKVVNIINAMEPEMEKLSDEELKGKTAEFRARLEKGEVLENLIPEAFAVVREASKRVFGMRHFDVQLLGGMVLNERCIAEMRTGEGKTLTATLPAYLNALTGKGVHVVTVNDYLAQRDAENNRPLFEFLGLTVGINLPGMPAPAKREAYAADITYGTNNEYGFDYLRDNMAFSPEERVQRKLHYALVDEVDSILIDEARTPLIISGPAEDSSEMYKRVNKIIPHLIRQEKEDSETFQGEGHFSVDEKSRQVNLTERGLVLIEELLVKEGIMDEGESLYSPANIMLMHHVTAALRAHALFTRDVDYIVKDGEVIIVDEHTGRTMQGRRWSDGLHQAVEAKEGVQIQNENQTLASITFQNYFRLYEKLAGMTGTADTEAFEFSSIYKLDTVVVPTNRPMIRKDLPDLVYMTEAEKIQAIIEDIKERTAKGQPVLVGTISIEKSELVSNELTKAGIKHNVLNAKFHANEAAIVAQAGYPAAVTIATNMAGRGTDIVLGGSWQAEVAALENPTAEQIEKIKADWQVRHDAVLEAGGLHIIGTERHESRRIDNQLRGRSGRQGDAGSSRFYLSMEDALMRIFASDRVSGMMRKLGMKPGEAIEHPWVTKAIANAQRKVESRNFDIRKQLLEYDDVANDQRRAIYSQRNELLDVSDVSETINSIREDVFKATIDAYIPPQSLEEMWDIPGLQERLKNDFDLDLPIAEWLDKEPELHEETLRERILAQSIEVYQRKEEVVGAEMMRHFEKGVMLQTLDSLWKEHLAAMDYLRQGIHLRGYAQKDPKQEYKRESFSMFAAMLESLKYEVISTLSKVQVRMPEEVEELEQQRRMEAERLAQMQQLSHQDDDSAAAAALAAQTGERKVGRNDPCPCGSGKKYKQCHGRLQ
Sialic acid-binding Ig-like lectin 9 (Homo sapiens), sequence (Q9Y336 whole entry): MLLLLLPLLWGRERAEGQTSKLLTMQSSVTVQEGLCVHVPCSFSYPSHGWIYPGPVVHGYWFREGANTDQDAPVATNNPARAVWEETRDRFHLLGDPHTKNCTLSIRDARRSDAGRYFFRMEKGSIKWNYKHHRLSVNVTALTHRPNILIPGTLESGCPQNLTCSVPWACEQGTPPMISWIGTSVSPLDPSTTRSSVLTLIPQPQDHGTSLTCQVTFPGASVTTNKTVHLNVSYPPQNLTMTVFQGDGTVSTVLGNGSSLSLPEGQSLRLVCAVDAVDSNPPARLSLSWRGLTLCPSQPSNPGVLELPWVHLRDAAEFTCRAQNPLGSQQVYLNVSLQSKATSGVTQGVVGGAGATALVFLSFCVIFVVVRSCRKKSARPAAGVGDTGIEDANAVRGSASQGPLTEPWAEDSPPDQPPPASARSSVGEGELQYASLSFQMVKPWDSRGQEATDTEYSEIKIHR

Row | Structure (SMILES) | Percent Effect [1] | Percent Effect [2] | Percent Effect [3] | Percent Effect [4] | Percent Effect (Trypanosoma cruzi) | Percent Effect [5] | Percent Effect [6] | Percent Effect (Homo sapiens) | Percent Effect [7] | Percent Effect [8] | Percent Effect [9]
1 | C[S+]([O-])c1nncn1CC(=O)c1cccc(Cl)c1 (configuration not stated) | -7.89% | 16.2% | -4.48% | 23.3% | 6.16% | 3.72% | 10.4% | -1.98% | 5.38% | 8.64% | -6.7%
2 | Cc1cc(C)c2nc(CN3CC[C@@H](O)C3)cc(O)c2c1 | -2.1% | 0% | 0.932% | 1.78% | -1.16% | -3.81% | 11.9% | -16.8% | 13.2% | 19.5% | -5.98%
3 | Cc1n[nH]cc1C(=O)N1CCCC(n2nnc3cc(F)ccc32)C1 (configuration not stated) | -5.29% | 5.33% | 7.57% | -0.922% | 6.5% | -3.5% | 11.7% | 5.51% | 5.32% | 11.5% | -7.34%
4 | Cn1ncc2c(NCCOc3ccc(F)cc3)nc(C3CCCC3)nc21 | -2.15% | 5.48% | 12.7% | 7.22% | 9.79% | 2.27% | -0.355% | 49.2% | 5.38% | 10% | -3.29%
5 | O=C1N(Cc2ccccc2F)CCCC12CCN(C1CCSCC1)C2 (configuration not stated) | -1.79% | -8% | -0.682% | 0.979% | -1.46% | 3.65% | 8.37% | -10.4% | 8.2% | 8.64% | 0.67%
6 | CCS(=O)(=O)Nc1ccc(C(=O)NCCCN2CCCC2)cc1 | -2.09% | 13.2% | 2.99% | -3.93% | -3.8% | 0% | 19.1% | -9% | 4.25% | 7.79% | -4.55%
7 | Cc1ccc(OCCCNC(=O)NC(C)c2nncn2C)cc1 (configuration not stated) | -4.22% | 13% | 6.68% | -5.15% | 4.41% | 4.42% | 8% | -0.0367% | 7.62% | 18.8% | -17.6%
8 | CS(=O)(=O)N1CC[C@H]2O[C@H](C(=O)NCCc3ccncc3)CC[C@H]21 | -7.37% | 0% | 5.86% | -3.48% | -2.51% | -57.5% | -1.03% | 15% | 2.08% | -15% | 3.45%
9 | O=C(c1cccc(Cn2ccnc2)c1)N1CCCC(n2ccnc2)C1 (configuration not stated) | -0.331% | 16.2% | -8.78% | 1.96% | 5.11% | -2.4% | 7% | 29% | 5.94% | 25.6% | -6.66%
10 | O=C(N1CCCO1)[C@@]12CCO[C@@H]1CCN(C1CCCCC1)C2 | -5.99% | 16% | -8.58% | 1.15% | 0% | -50.7% | 4.96% | -2.54% | -105% | 15% | -10.2%
11 | Cc1cc(CNC(=O)N2CCN(c3nc(C)c(C)s3)CC2)no1 | -9.13% | 18.9% | -4.31% | 31.4% | 9.18% | 45% | 17.2% | 14% | 8.91% | 15.8% | -4.46%
12 | COC(=O)N1CCc2ccc(NC(=O)c3cn(C)nn3)cc2C1 | -6.1% | 10.4% | 2.87% | 5.76% | 2.07% | -49.7% | 9.92% | 12.5% | 5.29% | 8.97% | 90.7%
13 | O=C(N1CCCCC1)N1CCN(CC(O)c2ccc(F)cc2)CC1 (configuration not stated) | -0.539% | 13.2% | -0.12% | 5.2% | -4.51% | 4.21% | 4.84% | 20.8% | 8.33% | 17.1% | -5.09%
14 | Cc1noc(C)c1C(=O)N1CCCC1c1c(C)nn(C)c1Cl (configuration not stated) | -4.44% | 7.59% | -2.1% | 8.04% | 5.38% | -4.56% | -1.72% | 4.02% | 2.46% | 8.86% | -0.777%
15 | Cc1ccc(N2CCCC(NCc3nc(C)c(C)o3)C2)nn1 (configuration not stated) | -2.18% | -1.27% | -3.24% | 1.76% | 9.54% | -1.07% | -2.4% | 2.43% | 3.12% | 15.2% | -25.4%
16 | Cc1nc2ccnn2c(C)c1CCC(=O)N1CCC(C(N)=O)CC1 | -6.89% | 2.63% | 0.295% | -2.71% | -5.32% | 2.88% | 5.5% | 4.03% | 5.42% | 1.24% | 1.87%
17 | CC(=O)N1CCC2(CC1)CC[C@@]1(C(=O)N(C)C)CN(S(C)(=O)=O)C[C@@H]21 | 0.456% | 18.9% | -1.01% | 10.2% | 2.83% | 12.7% | 4.38% | 28.4% | 3.23% | 18.5% | -8.55%
18 | Cc1cc(CN2CCN(C(=O)CCc3cccc(F)c3F)CC2)on1 | 2.13% | 0% | -6.33% | 7.49% | 5.99% | 10.9% | 0.862% | -0.409% | -0.529% | 4.88% | 0.403%
19 | Cn1ccnc1CN1CCC2(CC1)CC(Oc1cccnc1)C2 | -2.04% | 8% | 4.85% | 10.2% | -1.35% | -23.8% | 1.88% | 6.63% | 10.4% | 22.5% | -6.08%
20 | CSc1ncc(C(=O)N2C[C@H]3CC[C@@H]2CN(Cc2ccccc2)C3)cn1 | 0.697% | 2.74% | 22.7% | -2.06% | -6.66% | 2.27% | 11% | 4.63% | 6.45% | 10% | 0.291%
21 | O=C(C1=CC2(CCNCC2)c2ccccc21)N1CCCC1 | -0.609% | 2.67% | 6.96% | -3.45% | -7.53% | -56.1% | 7.52% | -19.8% | -3.12% | 2.5% | -6.64%
22 | Cc1ccc(-c2ncc(C(=O)NCCS(N)(=O)=O)s2)c(C)c1 | -7.16% | 5.41% | -2.36% | 0.84% | -5% | -3.61% | 9.55% | 21.4% | 0.493% | -1.24% | -4.18%
